High-throughput results deposited in PubChem by National Center for Advancing Translational Sciences (NCATS).
Cruzain noTriton – inhibitors of Trypanosoma cruzi cruzain without detergent | Potency, µM, for inactives: max response, negative = inhibition, hits mostly inhibitors | P25779 | 2.3% of 200,000 active | purified cruzain, Z-FR-AMC fluorescence, no detergent;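 further: plate controls were enzyme without inhibitor for no effect and buffer without enzyme for full effect; nearly all actives have a fitted effect of over 40% in size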
Target sequence (P25779 123-467 limits assumed): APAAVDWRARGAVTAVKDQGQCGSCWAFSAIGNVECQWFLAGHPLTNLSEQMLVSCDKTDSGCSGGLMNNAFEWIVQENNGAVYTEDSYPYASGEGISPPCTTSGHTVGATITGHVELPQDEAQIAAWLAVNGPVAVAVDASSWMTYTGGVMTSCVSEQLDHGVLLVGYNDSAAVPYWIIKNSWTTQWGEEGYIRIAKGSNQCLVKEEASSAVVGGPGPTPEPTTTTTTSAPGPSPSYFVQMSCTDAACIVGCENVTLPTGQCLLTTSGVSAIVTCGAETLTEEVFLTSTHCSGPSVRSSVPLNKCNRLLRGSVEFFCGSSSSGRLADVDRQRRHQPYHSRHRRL
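Purified cruzain at 1.5 nM, pre-incubated 15 min with compound at room temperature in 100 mM sodium acetate pH 5.5, 5 mM DTT, 0.00005% Triton X-100. Reaction started with 2 uM Z-FR-AMC; AMC fluorescence increase over 60 s gives rate.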
Cruzain Triton – inhibitors of Trypanosoma cruzi cruzain with detergent; P25779; purified cruzain, Z-FR-AMC fluorescence, 0.01% Triton; Potency, µM, inactives show max response, negative = inhibition, usual class: inhibitors; 0.43% of 200,000 active;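 further: plate controls were neutral wells for no effect and buffer without enzyme for full effect; nearly all actives have a fitted effect of over 40% in size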
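15 min RT preincubation of 1.5 nM cruzain with compound, then 2 uM Z-FR-AMC added; kinetic AMC fluorescence, 60 s delta. Triton X-100 0.01%, pH 5.5.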
* hit, by the source's call; ? = inconclusive. This is a sample that favours compounds with a hit; in the whole collection about 2.4% have one here. The call rests on the fitted dose curve; in most records, active means well fitted curve in the direction sought with a large enough effect; inconclusive means small, poorly fitted or top-dose-only effect, or another doubt; inactive means no such curve, though single readings can be large; an effect the other way counts as inactive or inconclusive. Potency means the concentration at half of the fitted maximal effect.

SMILES	Cruzain noTriton	Cruzain Triton
Cc1cccc(-c2nc(CCNC(=O)COc3ccccc3)cs2)c1	20%	-8%
Cc1ccc(-c2nc3n(n2)C(=O)CC(c2ccc(Cl)cc2)S3)cc1 (configuration not stated)	-9%	-4%
Cn1c(=O)c2c(nc(SCC(=O)Nc3ccc(F)c(F)c3)n2Cc2ccccc2F)n(C)c1=O	14%	0%
O=C(CNC(=O)c1ccc(F)cc1)OCc1cc(=O)n2ccsc2n1	0%	-7%
O=C(c1cnccn1)N1CCC[C@@]2(CCN(Cc3nccs3)C2)C1	-4%	0%
O=C(Nc1ccc(O)c(-c2nc3ccccc3o2)c1)c1ccco1	-9%	-1%
CC(C)Oc1ccc(CNC(=O)c2ccc3c(c2)nc2n3CCCCC2)cc1	18%	-5%
COc1cc(NC(=O)CSc2nc3ccccc3n2-c2ccccc2)c(C)cc1[N+](=O)[O-]	7.9µM*	1%
CCCC(CCC)C(=O)NC1CC(=O)N(c2ccc3c(c2)OCCO3)C1 (configuration not stated)	-4%	-1%
COc1ccc(C2CC(=O)N(CC(=O)Nc3cc(C)ccc3C)c3ccccc3S2)cc1 (configuration not stated)	2%	-1%
Cc1ccc(O)c(C(=O)c2cc(C(=O)NCCc3ccccc3)c(=O)n(CCc3ccccc3)c2)c1	25µM*	-5%
O=C(CSc1nc2ccc(NC(=O)CSc3nnnn3Cc3ccccc3)cc2s1)Nc1ccccc1	10µM*	-1%
O=C(Nc1cccc(-c2nc3ccccc3o2)c1)c1ccc(-c2ccc(Br)cc2)o1	?	-2%
Cc1ccc(N2CCN(C3=NC(=O)C(Cc4ccccc4)S3)CC2)cc1 (configuration not stated)	-4%	28µM*
O[C@@H](c1cc(-c2ccc(Cl)cc2)nc2ccccc12)C1CCCCN1 (some centres not stated)	-9%	3%
O=[N+]([O-])c1ccc(N/N=C/c2cn(Cc3ccc(F)cc3)c3ccccc23)nc1	7.9µM*	-9%
COc1ccc(S(=O)(=O)N2CCC(CN3C(=O)c4cccc5cccc(c45)C3=O)CC2)cc1	25µM*	-3%
Cc1ccc(C(=O)N/C(=C/c2ccco2)C(=O)OCN2C(=O)c3ccccc3C2=O)cc1	0.4µM*	0.35µM*
COc1ccc(C2c3c(ccc4ccccc34)Oc3ncn4nc(CO/N=C/c5ccccc5)nc4c32)cc1 (configuration not stated)	3.2µM*	5%
COc1ccc(N(C(=O)c2ccc(C(C)(C)C)cc2)S(=O)(=O)c2ccc(Cl)cc2)cc1	10µM*	-3%
N#CC1=C(N)Nc2nc3ccccc3n2C1c1ccc(Cl)cc1 (configuration not stated)	32µM*	-1%
N#Cc1c(N)n(-c2cccc(Cl)c2)c2nc3ccccc3nc12	0%	0%
CCc1ccccc1NC(=O)c1ccc(NCCc2ccccc2)c([N+](=O)[O-])c1	-4%	-4%
O=C(CSc1ncc2c(n1)-c1ccc(Cl)cc1N(Cc1ccccc1)S2(=O)=O)Nc1ccc(F)c(F)c1	-3%	3%
CCOc1ccc(-c2cn3c(n2)sc2cc(C(=O)NCCCN4CCCCCC4)ccc23)cc1	3%	-2%
SMILES	Cruzain noTriton	Cruzain Triton
COc1ccc(N2CCN(CCNC(=O)CCNS(=O)(=O)c3cccs3)CC2)cc1	-7%	2%
O=C1C(Cl)=C(N2CCOCC2)C(=O)N1c1ccccc1Cl	-26%	?
COc1ccccc1CNC(=O)c1ccc2nc(CCc3ccccc3)oc2c1	-11%	-5%
CC(C)(C)C(=O)c1sc2nc(-c3cccs3)cc(C(F)(F)F)c2c1N	-2%	1%
COc1cccc(C2CC(=O)Nc3c2c(=O)[nH]c2ncnn32)c1OC (configuration not stated)	12%	0%
Cc1ccc2[nH]c(=O)c(CN(Cc3ccccc3)Cc3nnnn3C3CCCC3)cc2c1	12%	-12%
COc1cccc2cc(-c3cn4c(n3)sc3cc(F)ccc34)c(=O)oc12	4%	0%
COc1ccc(-n2c(C)c(C(C)=O)c3cc(OC(=O)c4ccc(C)cc4)ccc32)cc1	-10%	-1%
CCOC(=O)c1c(-c2ccccc2)oc2ccc(NS(=O)(=O)c3ccc(C(C)C)cc3)cc12	20µM*	-3%
COc1ccc(-c2nc(NC(=O)c3ccc(OCC(=O)Nc4ccc(F)cc4)c(OC)c3)sc2C)cc1	-10%	0%
O=C(Cc1c(O)c2ccccc2[nH]c1=O)N(Cc1ccccc1)Cc1ccccc1	-3%	-3%
COc1c(C)cc(Br)cc1C(=O)Nc1ccc(C)cc1[N+](=O)[O-]	25µM*	1%
Cc1ccc(NC(=O)C2CC(=O)N/C(=N/N=C/c3ccco3)S2)cc1 (configuration not stated)	?	-2%
CC(C)Cn1cc(NC(=O)NCc2ccccc2Cl)c2ccccc2c1=O	-28%	-10%
O=C(c1ccc(COc2ccc(F)cc2)o1)n1cccn1	13µM*	16µM*
Cc1ccc(C)c(N2CCN(C(=O)CN3C(=O)COc4ccc(S(=O)(=O)N5CCOCC5)cc43)CC2)c1	?	0%
O=C(Nc1nnc(C2CC2)s1)c1cc(S(=O)(=O)N2CCN(c3ccccc3)CC2)ccc1Cl	?	3%
Nc1nc(NCc2ccccc2)nc(Nc2ccc(F)cc2)c1[N+](=O)[O-]	7.9µM*	-4%
CCc1ccc(OCCSc2nc3ccccc3n2CC(=O)N2CCCCC2)cc1	14%	-5%
COc1ccc(S(=O)(=O)Nc2ccccc2C(=O)Nc2nc(-c3ccc(F)cc3)cs2)cc1OC	20µM*	-14%
CC(C)OC(=O)[C@@H]1C=C[C@H](C)[C@@H](CCCCOCc2ccccc2)O1	-7%	0%
Cc1cc(C)nc(N/N=C/C2=C(N3CCOCC3)C(=C\c3ccc(Cl)cc3)/CC2)n1	-21%	-10%
CCc1nn(CC(=O)NCCc2ccc(Cl)cc2)c(=O)c2cc3c(OC)cccc3n12	5%	-1%
Cc1cc(-n2c(C)cc(C(=O)CN3C(=O)NC4(CCCCC4C)C3=O)c2C)no1 (configuration not stated)	-30%	6%
COc1ccc(C)cc1NC(=O)c1ccc(N(C)S(C)(=O)=O)cc1	-5%	-9%
SMILES	Cruzain noTriton	Cruzain Triton
Cc1ccc(NC(=O)CCCn2c(=O)c3cccn3c3ccccc32)cc1C	20%	0%
COc1cc(OC)cc(C(=O)N/N=C/c2ccc(OC)c(COc3ccc4ccccc4c3)c2)c1	7.9µM*	-1%
COC(=O)c1ccc(OCC2c3cc(OC)c(OC)cc3CCN2C(=O)c2ccccc2C)cc1 (configuration not stated)	?	2%
O=C(NC(=S)Nc1nc2c(s1)CSc1ccccc1-2)c1ccccc1	7.9µM*	-5%
COc1cccc(/C=C/c2onc(C)c2S(=O)(=O)N2CCC(C(=O)N3CCC(C)CC3)CC2)c1	?	-7%
COC(=O)CCC(C)C1CCC2C3C(C[C@H](O)C12C)C1(C)CC[C@@H](O)CC1C[C@H]3O (some centres not stated)	?	1%
Cc1ccccc1Nc1cc(C(=O)NC2CCC(C)CC2)c2ccccc2n1 (configuration not stated)	0%	-4%
O=S(=O)(Nc1ccc(-c2nc3cccnc3s2)cc1)c1ccc(Cl)s1	?	-12%
CCOc1ccc2c(c1)C(c1ccc(C)cc1)=NNC(c1ccc(OC)cc1)=N2	16µM*	-2%
CCOC(=O)C1=C(C)N=c2s/c(=C/c3ccco3)c(=O)n2C1c1cccc(OC)c1 (configuration not stated)	25µM*	-29%
Cc1ccc(NC(=O)c2sc3ccccc3c2Cl)nc1	-11%	0%
